The results in this text go back to paper PMC7862700, “An all-to-all approach to the identification of sequence-specific readers for epigenetic DNA modifications on cytosine”.

What all share (test): DAPPL (digital affinity profiling via proximity ligation, sequencing); 10 mM Tris-HCl pH 7.5, 50 mM NaCl, 1 mM DTT, 4% glycerol, room temperature, 30 min; GST-TFs on glutathione beads, 16-mer random dsDNA library, 0.1% formaldehyde crosslink after washing; high values mean tight binding
Common to all, as to conditions: protein: recombinant; tags: N-terminal GST; dsDNA, one strand shown

In one assay the target is T1, FLI1 (Homo sapiens, UniProt Q01543 1-452).
T1 sequence: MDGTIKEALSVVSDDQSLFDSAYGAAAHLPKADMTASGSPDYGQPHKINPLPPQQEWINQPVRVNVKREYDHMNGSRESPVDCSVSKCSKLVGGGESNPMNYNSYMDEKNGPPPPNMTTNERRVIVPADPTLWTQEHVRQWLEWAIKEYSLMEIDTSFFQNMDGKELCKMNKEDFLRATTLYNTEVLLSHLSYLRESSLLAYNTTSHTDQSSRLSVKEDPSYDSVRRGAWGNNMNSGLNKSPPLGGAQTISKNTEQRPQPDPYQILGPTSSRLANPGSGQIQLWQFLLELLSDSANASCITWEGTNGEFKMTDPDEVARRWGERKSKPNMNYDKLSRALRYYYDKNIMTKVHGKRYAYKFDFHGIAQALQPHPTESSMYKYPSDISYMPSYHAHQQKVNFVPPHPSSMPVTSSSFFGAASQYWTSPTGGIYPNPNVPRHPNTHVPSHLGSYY
In a few lines:
(§1)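 After expression in yeast as GST fusions, human transcription factors were bound to glutathione beads, DNA-barcoded and mixed with a tag-only sample. The pools were incubated with 200 nmole of a 16-mer random double-stranded DNA library in Tris/NaCl/DTT/glycerol buffer (30 min, room temperature), washed and crosslinked with 0.1% formaldehyde. Proximity ligation with BsaI/T4 ligase ran for 1 h at 37 °C, before PCR amplification and sequencing on an Illumina NextSeq500. Binding signal is a hexamer's read frequency for a factor divided by its frequency for the tag-only sample.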

A further assay has as its target T2, ELK1 (Homo sapiens, UniProt P19419 1-428).
T2 sequence: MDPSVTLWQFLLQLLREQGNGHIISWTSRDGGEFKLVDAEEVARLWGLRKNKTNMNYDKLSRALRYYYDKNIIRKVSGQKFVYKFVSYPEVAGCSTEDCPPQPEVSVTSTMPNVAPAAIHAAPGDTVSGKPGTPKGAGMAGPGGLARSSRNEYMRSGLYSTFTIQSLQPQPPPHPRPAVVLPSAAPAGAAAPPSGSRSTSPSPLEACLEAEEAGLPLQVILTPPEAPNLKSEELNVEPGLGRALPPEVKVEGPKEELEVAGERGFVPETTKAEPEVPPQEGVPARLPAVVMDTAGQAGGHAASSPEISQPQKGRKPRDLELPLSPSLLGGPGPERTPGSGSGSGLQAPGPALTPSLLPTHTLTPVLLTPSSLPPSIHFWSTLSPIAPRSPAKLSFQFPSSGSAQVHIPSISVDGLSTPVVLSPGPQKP
The essentials: as §1

Another assay concerns the target T3, GABPA (Homo sapiens, UniProt Q06546 1-454).
T3 sequence: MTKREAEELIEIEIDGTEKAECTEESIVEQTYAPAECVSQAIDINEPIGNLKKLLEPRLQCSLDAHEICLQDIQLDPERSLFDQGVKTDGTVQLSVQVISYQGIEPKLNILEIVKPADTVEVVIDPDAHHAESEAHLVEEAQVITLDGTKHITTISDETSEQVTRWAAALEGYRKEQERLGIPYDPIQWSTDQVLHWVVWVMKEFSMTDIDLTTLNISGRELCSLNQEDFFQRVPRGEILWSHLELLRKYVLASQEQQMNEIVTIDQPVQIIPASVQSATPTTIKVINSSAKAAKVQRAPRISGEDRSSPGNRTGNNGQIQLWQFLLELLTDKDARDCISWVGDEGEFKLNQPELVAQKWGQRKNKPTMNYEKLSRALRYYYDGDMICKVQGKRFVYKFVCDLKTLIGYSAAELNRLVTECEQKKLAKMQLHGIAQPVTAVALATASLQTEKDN
The essentials: as §1

The next assay deals with T4, ERG (Homo sapiens, UniProt P11308 1-479).
T4 sequence: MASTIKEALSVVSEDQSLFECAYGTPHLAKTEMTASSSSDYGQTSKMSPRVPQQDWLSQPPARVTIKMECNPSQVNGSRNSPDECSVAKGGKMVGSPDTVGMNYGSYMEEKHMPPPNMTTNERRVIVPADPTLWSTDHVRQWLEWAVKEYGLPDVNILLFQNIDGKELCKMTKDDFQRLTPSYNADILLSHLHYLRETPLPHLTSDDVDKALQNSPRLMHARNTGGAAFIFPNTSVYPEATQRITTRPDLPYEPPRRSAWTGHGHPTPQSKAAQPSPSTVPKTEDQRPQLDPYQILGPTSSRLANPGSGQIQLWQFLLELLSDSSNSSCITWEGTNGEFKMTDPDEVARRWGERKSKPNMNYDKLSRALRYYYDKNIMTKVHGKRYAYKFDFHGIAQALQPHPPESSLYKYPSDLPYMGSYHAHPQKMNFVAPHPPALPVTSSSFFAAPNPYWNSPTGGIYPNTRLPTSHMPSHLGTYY
The essentials:
as §1

For a further assay, the target named is ELF1 (Homo sapiens, UniProt P32519 1-619). In a few lines:
as §1

For another assay, the target named is T5, EHF (Homo sapiens, UniProt Q9NZC4 1-300).
T5 sequence: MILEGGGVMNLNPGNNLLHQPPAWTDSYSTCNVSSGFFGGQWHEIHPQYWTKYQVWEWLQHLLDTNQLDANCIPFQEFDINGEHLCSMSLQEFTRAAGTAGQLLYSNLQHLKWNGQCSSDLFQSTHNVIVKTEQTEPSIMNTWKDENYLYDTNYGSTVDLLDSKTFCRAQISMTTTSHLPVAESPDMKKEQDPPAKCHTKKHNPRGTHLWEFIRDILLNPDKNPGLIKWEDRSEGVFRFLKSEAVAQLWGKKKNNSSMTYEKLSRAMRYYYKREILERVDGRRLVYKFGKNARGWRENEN
The essentials: as §1

The next assay deals with SPI1 (Homo sapiens, UniProt P17947 1-270). In a few lines:
as §1

A further assay concerns the target SPIB (Homo sapiens, UniProt Q01892 1-262). In a few lines: as §1
The target in the next assay is T6, ELK3 (Homo sapiens, UniProt P41970 1-407).
T6 sequence: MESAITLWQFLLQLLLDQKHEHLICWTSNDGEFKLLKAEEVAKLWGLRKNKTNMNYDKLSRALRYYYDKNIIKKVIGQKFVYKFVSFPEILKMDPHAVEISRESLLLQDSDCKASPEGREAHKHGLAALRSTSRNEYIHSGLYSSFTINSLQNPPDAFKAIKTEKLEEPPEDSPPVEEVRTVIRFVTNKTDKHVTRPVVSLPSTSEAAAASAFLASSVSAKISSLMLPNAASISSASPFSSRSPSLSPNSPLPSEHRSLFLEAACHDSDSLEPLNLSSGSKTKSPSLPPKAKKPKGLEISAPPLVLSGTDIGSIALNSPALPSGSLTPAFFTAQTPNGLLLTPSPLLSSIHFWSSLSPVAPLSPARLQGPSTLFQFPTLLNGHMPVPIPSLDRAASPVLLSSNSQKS
In a few lines:
as §1

Another assay deals with T7, FEV (Homo sapiens, UniProt Q99581 1-238).
T7 sequence: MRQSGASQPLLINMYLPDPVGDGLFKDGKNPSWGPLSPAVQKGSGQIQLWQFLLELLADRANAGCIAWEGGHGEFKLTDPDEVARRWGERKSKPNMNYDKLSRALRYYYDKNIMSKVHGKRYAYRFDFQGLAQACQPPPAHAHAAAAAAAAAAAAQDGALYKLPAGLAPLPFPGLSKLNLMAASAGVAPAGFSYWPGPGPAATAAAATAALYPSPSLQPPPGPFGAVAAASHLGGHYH
The essentials:
as §1

For the next assay, the target named is ETV5 (Homo sapiens, UniProt P41161 1-510). In a few lines:
as §1

For a further assay, the target named is T8, SPIC (Homo sapiens, UniProt Q8N5J4 1-248).
T8 sequence: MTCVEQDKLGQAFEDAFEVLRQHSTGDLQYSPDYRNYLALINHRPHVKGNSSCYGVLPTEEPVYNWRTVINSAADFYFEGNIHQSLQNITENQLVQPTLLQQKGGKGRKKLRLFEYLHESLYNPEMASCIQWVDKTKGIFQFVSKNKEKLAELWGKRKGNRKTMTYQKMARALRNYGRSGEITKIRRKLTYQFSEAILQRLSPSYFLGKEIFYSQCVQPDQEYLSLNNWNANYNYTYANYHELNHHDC
The essentials:
as §1

The target in the next assay is ELF4 (Homo sapiens, UniProt Q99607 1-663). The essentials:
as §1

A further assay concerns the target T9, ERF (Homo sapiens, UniProt P50548 1-548).
T9 sequence: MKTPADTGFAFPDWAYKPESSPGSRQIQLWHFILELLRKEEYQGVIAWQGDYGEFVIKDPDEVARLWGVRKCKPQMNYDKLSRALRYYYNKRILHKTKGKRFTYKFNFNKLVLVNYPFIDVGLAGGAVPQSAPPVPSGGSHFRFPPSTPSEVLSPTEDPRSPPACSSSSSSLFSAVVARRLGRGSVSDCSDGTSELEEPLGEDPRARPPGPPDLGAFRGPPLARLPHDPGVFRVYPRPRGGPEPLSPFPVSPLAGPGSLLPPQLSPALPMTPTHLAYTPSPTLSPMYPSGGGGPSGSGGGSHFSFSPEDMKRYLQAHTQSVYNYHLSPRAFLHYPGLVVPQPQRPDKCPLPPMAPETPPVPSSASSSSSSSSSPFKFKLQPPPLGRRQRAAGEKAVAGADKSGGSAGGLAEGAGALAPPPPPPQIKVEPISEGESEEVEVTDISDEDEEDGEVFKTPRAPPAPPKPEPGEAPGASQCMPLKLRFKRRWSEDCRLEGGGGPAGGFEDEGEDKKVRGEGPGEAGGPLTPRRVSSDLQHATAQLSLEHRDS
In a few lines: as §1

The target of the next assay is T10, ETV3L (Homo sapiens, UniProt Q6ZN32 1-361).
T10 sequence: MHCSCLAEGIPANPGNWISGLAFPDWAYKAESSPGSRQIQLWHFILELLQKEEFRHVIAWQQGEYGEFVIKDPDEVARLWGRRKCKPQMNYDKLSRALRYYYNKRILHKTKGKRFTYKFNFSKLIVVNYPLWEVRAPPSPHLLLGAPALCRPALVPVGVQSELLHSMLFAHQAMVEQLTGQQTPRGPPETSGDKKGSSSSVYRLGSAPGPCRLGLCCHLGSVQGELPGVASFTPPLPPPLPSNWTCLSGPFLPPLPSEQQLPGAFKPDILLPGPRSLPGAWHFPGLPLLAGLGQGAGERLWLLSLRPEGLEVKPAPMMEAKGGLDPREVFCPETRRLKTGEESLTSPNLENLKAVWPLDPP
The essentials: as §1

A further assay addresses T11, ETS2 (Homo sapiens, UniProt P15036 1-469).
T11 sequence: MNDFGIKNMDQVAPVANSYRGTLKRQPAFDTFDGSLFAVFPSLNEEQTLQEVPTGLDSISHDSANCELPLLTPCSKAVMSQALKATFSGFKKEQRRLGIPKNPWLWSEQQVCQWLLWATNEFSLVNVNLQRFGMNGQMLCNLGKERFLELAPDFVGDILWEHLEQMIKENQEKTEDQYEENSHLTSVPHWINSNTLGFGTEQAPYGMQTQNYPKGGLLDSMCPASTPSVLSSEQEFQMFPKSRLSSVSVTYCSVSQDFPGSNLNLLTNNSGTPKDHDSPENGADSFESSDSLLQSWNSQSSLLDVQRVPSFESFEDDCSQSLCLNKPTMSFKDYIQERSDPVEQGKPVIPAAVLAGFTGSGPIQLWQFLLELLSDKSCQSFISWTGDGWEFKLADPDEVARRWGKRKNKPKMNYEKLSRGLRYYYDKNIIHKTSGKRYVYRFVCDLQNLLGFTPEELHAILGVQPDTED
The essentials: as §1

The target of the next assay is T12, ELF5 (Homo sapiens, UniProt Q9UKW6-2 1-255).
T12 sequence: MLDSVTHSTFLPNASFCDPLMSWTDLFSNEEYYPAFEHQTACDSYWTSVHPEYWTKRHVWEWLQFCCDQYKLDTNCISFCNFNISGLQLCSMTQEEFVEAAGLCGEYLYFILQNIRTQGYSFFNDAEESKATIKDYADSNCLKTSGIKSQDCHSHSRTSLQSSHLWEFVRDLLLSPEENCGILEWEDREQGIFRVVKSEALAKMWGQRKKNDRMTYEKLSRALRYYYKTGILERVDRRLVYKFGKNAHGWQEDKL
In a few lines:
as §1

Another assay deals with T13, ETV3 (Homo sapiens, UniProt P41162-2 1-143).
T13 sequence: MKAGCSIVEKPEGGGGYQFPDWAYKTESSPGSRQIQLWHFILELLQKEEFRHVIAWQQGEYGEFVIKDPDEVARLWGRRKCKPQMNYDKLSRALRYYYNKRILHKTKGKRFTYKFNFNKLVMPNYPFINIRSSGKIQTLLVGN
The essentials: as §1

Another assay has as its target ETV6 (Homo sapiens, UniProt P41212 1-452). The essentials: as §1

Sequence of ELF4 (Q99607 whole entry): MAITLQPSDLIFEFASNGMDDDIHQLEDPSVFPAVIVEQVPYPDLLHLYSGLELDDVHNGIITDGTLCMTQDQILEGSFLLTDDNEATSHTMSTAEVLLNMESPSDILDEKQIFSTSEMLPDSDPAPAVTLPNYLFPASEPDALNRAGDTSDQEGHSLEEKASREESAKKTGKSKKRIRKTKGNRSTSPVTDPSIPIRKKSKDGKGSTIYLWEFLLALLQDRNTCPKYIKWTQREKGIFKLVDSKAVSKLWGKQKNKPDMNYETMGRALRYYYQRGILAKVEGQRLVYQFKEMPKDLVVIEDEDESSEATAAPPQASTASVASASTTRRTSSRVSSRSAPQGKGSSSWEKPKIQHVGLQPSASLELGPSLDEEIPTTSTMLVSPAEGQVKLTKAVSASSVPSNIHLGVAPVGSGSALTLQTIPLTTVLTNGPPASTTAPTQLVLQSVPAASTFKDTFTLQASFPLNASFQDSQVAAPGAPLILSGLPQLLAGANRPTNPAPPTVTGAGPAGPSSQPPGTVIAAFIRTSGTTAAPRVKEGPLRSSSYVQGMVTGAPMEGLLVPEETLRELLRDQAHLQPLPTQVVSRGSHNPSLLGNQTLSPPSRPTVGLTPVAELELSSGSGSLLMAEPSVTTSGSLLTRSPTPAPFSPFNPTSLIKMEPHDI
Sequence of ELF1 (P32519 whole entry): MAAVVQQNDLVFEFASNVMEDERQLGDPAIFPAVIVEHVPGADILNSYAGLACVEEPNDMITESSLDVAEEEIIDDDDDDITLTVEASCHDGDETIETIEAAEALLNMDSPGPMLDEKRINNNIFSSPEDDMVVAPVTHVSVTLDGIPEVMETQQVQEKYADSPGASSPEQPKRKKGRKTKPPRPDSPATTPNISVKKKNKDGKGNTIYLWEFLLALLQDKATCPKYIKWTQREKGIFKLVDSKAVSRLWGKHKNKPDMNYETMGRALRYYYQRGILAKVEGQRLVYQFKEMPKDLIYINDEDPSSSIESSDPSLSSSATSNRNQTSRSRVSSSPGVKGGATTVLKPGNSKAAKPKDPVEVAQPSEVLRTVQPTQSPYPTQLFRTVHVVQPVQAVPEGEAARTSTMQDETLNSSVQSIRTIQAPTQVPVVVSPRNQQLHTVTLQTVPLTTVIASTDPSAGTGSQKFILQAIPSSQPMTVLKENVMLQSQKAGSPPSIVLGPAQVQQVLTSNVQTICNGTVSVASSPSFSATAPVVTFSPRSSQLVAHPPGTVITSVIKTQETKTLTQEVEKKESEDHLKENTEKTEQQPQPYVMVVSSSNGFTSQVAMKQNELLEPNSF
Sequence of ETV5 (P41161 whole entry): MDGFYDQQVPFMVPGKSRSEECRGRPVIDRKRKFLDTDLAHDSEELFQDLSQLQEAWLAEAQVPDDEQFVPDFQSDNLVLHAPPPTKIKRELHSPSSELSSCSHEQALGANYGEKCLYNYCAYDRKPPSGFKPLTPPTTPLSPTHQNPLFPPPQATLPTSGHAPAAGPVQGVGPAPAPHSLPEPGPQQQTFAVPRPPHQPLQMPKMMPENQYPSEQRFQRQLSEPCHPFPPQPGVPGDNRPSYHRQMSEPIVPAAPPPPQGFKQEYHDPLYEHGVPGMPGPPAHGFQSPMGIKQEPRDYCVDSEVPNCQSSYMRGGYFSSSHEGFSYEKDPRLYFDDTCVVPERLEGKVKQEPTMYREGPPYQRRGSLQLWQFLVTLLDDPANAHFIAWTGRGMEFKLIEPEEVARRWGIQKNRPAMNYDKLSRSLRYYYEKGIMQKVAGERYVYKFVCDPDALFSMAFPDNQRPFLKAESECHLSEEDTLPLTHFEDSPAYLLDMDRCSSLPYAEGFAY
Sequence of ETV6 (P41212 whole entry): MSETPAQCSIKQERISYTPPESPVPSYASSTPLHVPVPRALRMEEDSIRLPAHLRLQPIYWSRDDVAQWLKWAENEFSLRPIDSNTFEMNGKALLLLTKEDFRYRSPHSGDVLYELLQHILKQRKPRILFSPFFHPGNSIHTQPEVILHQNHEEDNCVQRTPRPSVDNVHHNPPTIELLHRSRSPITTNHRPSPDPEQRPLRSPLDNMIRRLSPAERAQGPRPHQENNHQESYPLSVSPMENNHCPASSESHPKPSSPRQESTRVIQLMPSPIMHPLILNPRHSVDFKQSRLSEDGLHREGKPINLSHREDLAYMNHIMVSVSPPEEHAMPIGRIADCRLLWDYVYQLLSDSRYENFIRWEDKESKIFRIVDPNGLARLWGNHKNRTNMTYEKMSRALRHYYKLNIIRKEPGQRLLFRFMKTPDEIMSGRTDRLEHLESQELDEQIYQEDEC
Sequence of SPIB (Q01892 whole entry): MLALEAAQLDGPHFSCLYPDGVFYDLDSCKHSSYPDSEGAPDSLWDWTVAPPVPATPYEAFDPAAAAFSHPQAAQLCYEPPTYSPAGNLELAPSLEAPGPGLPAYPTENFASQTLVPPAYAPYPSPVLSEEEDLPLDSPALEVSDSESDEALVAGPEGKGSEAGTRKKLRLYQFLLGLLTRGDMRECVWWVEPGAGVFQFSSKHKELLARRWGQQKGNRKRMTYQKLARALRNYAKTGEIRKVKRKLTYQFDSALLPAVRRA

In the case of CATACC, the binding signal was 1.03 fold enrichment (6-mer frequency, TF over GST control) with FLI1; 1.06 fold enrichment (6-mer frequency, TF over GST control) with ELK1; 1.11 fold enrichment (6-mer frequency, TF over GST control) in the assay with GABPA; 1.03 fold enrichment (6-mer frequency, TF over GST control) with ERG; 1.09 fold enrichment (6-mer frequency, TF over GST control) in the assay with ELF1; 1.1 fold enrichment (6-mer frequency, TF over GST control) in the assay with EHF. Also, the binding signal with SPI1 is 1.03 fold enrichment (6-mer frequency, TF over GST control); in the assay with SPIB, 1.04 fold enrichment (6-mer frequency, TF over GST control); with ELK3, 1.09 fold enrichment (6-mer frequency, TF over GST control); with FEV, 1.07 fold enrichment (6-mer frequency, TF over GST control); in the assay with ETV5, 1.04 fold enrichment (6-mer frequency, TF over GST control); with SPIC it was 1.03 fold enrichment (6-mer frequency, TF over GST control). Further, the binding signal was 1.1 fold enrichment (6-mer frequency, TF over GST control) in the assay with ELF4; 1.03 fold enrichment (6-mer frequency, TF over GST control) in the assay with ERF; 1.17 fold enrichment (6-mer frequency, TF over GST control) in the assay with ETV3L; 1.1 fold enrichment (6-mer frequency, TF over GST control) with ETS2; 1.04 fold enrichment (6-mer frequency, TF over GST control) in the assay with ELF5; 1.06 fold enrichment (6-mer frequency, TF over GST control) in the assay with ETV3. The binding signal in the assay with ETV6 is 1.01 fold enrichment (6-mer frequency, TF over GST control).
